Results on 32 sequences are retold here after paper PMC11006913.

Among the targets are CRX (Homo sapiens, UniProt O43186 26-111, R41L); ALX1 (Homo sapiens, UniProt Q15699 118-204); HOXA4 (Homo sapiens, UniProt Q00056 201-287, W262F); ALX3 (Homo sapiens, UniProt O95076 139-225, N203S); HOXA2 (Homo sapiens, UniProt O43364 129-215); NKX2-5 (Homo sapiens, UniProt P52952 125-210).
What all share (assay): PBM; 200 nM protein, PBS
Settings in all cases: dsDNA, one strand shown

Assay [1] has as its target NKX3-2 (Homo sapiens, UniProt P78367 192-278, P234S).
Assay [2] addresses NKX3-2 (Homo sapiens, UniProt P78367 192-278).

Chain of NKX3-2 (Homo sapiens, UniProt P78367 192-278) (P78367 192-278): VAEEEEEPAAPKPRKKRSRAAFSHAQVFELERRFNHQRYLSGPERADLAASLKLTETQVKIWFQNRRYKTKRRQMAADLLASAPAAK
Chain of NKX3-2 (Homo sapiens, UniProt P78367 192-278, P234S) (P78367 192-278 P234S): as the sequence (P78367 192-278) above, with P43S counted along it
Chain of CRX (O43186 26-111 R41L): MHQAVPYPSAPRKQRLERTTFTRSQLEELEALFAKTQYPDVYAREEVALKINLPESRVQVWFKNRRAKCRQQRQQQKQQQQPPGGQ
Chain of HOXA2 (O43364 129-215): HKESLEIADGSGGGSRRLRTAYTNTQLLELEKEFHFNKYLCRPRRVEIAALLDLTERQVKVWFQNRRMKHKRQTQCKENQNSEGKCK
Chain of ALX1 (Q15699 118-204): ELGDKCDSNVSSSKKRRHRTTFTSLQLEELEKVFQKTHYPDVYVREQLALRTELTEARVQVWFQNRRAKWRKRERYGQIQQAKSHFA
Chain of HOXA4 (Q00056 201-287 W262F): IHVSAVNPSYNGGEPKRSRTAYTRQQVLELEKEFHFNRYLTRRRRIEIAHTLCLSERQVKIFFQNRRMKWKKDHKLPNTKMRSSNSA
Chain of ALX3 (O95076 139-225 N203S): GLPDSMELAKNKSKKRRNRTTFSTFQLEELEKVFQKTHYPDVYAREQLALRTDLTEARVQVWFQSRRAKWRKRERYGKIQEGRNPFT
Chain of NKX2-5 (P52952 125-210): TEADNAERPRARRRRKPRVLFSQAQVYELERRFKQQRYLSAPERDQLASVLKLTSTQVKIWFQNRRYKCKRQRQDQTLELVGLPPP

As to GCCCGGCC, the binding signal with NKX3-2 [1] was 10.3 upbm affinity estimate (log intensity, higher = more binding, comparable within an allelic series); with NKX3-2 [2] it was 10.2 upbm affinity estimate (log intensity, higher = more binding, comparable within an allelic series). As to GGACCCGA, the binding signal was 10.6 upbm affinity estimate (log intensity, higher = more binding, comparable within an allelic series) with NKX3-2 [1] and 10.6 upbm affinity estimate (log intensity, higher = more binding, comparable within an allelic series) in the assay with NKX3-2 [2]. As for CACGGGCA, the binding signal was 10.5 upbm affinity estimate (log intensity, higher = more binding, comparable within an allelic series) with NKX3-2 [1] and 10.6 upbm affinity estimate (log intensity, higher = more binding, comparable within an allelic series) with NKX3-2 [2]. As for AAGTATAC, the binding signal is 11.6 upbm affinity estimate (log intensity, higher = more binding, comparable within an allelic series) with NKX3-2 [1] and 11.7 upbm affinity estimate (log intensity, higher = more binding, comparable within an allelic series) with NKX3-2 [2]. In the case of GTCACTTA, the binding signal with NKX3-2 [1] is 12.5 upbm affinity estimate (log intensity, higher = more binding, comparable within an allelic series); in the assay with NKX3-2 [2], 12.6 upbm affinity estimate (log intensity, higher = more binding, comparable within an allelic series). On to GAGTACAC, for which the binding signal in the assay with NKX3-2 [1] was 12.1 upbm affinity estimate (log intensity, higher = more binding, comparable within an allelic series); in the assay with NKX3-2 [2] it was 12.2 upbm affinity estimate (log intensity, higher = more binding, comparable within an allelic series). For ACCGAACC, the binding signal is 10.6 upbm affinity estimate (log intensity, higher = more binding, comparable within an allelic series) with NKX3-2 [1] and 10.7 upbm affinity estimate (log intensity, higher = more binding, comparable within an allelic series) with NKX3-2 [2]. Consider ACGATCGA, for which the binding signal was 10.7 upbm affinity estimate (log intensity, higher = more binding, comparable within an allelic series) with NKX3-2 [1] and 10.7 upbm affinity estimate (log intensity, higher = more binding, comparable within an allelic series) with NKX3-2 [2].

Take GGCTCCCC: the binding signal with NKX3-2 [1] is 10.6 upbm affinity estimate (log intensity, higher = more binding, comparable within an allelic series); with NKX3-2 [2], 10.6 upbm affinity estimate (log intensity, higher = more binding, comparable within an allelic series). As to AAGTGGGA, the binding signal was 12.6 upbm affinity estimate (log intensity, higher = more binding, comparable within an allelic series) with NKX3-2 [1] and 12.6 upbm affinity estimate (log intensity, higher = more binding, comparable within an allelic series) with NKX3-2 [2]. Regarding GAGCTAGC, the binding signal was 10.7 upbm affinity estimate (log intensity, higher = more binding, comparable within an allelic series) in the assay with NKX3-2 [1] and 10.7 upbm affinity estimate (log intensity, higher = more binding, comparable within an allelic series) with NKX3-2 [2]. Turning to AGTGGTCC, the binding signal with NKX3-2 [1] is 11.9 upbm affinity estimate (log intensity, higher = more binding, comparable within an allelic series); in the assay with NKX3-2 [2], 11.9 upbm affinity estimate (log intensity, higher = more binding, comparable within an allelic series). AAGTGCCA: the binding signal was 12.6 upbm affinity estimate (log intensity, higher = more binding, comparable within an allelic series) with NKX3-2 [1] and 12.8 upbm affinity estimate (log intensity, higher = more binding, comparable within an allelic series) with NKX3-2 [2]. Consider AAAGTGGG, for which the binding signal was 12.4 upbm affinity estimate (log intensity, higher = more binding, comparable within an allelic series) in the assay with NKX3-2 [1] and 12.6 upbm affinity estimate (log intensity, higher = more binding, comparable within an allelic series) in the assay with NKX3-2 [2]. Turning to ACCACGGC, the binding signal was 10.5 upbm affinity estimate (log intensity, higher = more binding, comparable within an allelic series) with NKX3-2 [1] and 10.5 upbm affinity estimate (log intensity, higher = more binding, comparable within an allelic series) in the assay with NKX3-2 [2]. As to GAGTGACA, the binding signal is 11.4 upbm affinity estimate (log intensity, higher = more binding, comparable within an allelic series) with NKX3-2 [1] and 11.5 upbm affinity estimate (log intensity, higher = more binding, comparable within an allelic series) with NKX3-2 [2]. For CCTAAGTA, the binding signal in the assay with NKX3-2 [1] is 12.1 upbm affinity estimate (log intensity, higher = more binding, comparable within an allelic series); in the assay with NKX3-2 [2], 12.1 upbm affinity estimate (log intensity, higher = more binding, comparable within an allelic series). As to ACCACTTC, the binding signal in the assay with NKX3-2 [1] was 12.8 upbm affinity estimate (log intensity, higher = more binding, comparable within an allelic series); in the assay with NKX3-2 [2], 12.8 upbm affinity estimate (log intensity, higher = more binding, comparable within an allelic series). Turning to CCACTTCG, the binding signal with NKX3-2 [1] is 12.8 upbm affinity estimate (log intensity, higher = more binding, comparable within an allelic series); with NKX3-2 [2], 12.9 upbm affinity estimate (log intensity, higher = more binding, comparable within an allelic series).

Take AGTGGAGA: the binding signal with NKX3-2 [1] was 11.7 upbm affinity estimate (log intensity, higher = more binding, comparable within an allelic series); with NKX3-2 [2], 11.7 upbm affinity estimate (log intensity, higher = more binding, comparable within an allelic series). Regarding AGTGCACT, the binding signal with NKX3-2 [1] was 12.3 upbm affinity estimate (log intensity, higher = more binding, comparable within an allelic series); with NKX3-2 [2], 12.6 upbm affinity estimate (log intensity, higher = more binding, comparable within an allelic series).

On to GAAGTGGC, for which the binding signal with NKX3-2 [1] is 12.7 upbm affinity estimate (log intensity, higher = more binding, comparable within an allelic series); with NKX3-2 [2], 12.8 upbm affinity estimate (log intensity, higher = more binding, comparable within an allelic series). As for GTATTAGA, the binding signal with CRX is 10.7 upbm affinity estimate (log intensity, higher = more binding, comparable within an allelic series). Take CTAAGCTC: the binding signal in the assay with CRX is 11.1 upbm affinity estimate (log intensity, higher = more binding, comparable within an allelic series). With GTCAACAA, the binding signal with ALX1 was 7.43 upbm affinity estimate (log intensity, higher = more binding, comparable within an allelic series). Turning to CCATTAGA, in the assay with HOXA4, the binding signal is 10.6 upbm affinity estimate (log intensity, higher = more binding, comparable within an allelic series). In the case of CTATATTA, in the assay with ALX3, the binding signal is 8.73 upbm affinity estimate (log intensity, higher = more binding, comparable within an allelic series). For the sequence GACACTAA, the binding signal in the assay with HOXA2 was 9.38 upbm affinity estimate (log intensity, higher = more binding, comparable within an allelic series). As for AAATACCA, the binding signal with HOXA2 was 9.01 upbm affinity estimate (log intensity, higher = more binding, comparable within an allelic series). As for AATTGACC, the binding signal in the assay with NKX2-5 is 10.6 upbm affinity estimate (log intensity, higher = more binding, comparable within an allelic series). In the case of GGAGAGTA, in the assay with NKX3-2 [2], the binding signal was 11.6 upbm affinity estimate (log intensity, higher = more binding, comparable within an allelic series). The same measure, in the same setting: next, CCCTCAAA: 11.6 upbm affinity estimate (log intensity, higher = more binding, comparable within an allelic series).
